Experimental data reported in the supplement of paper PMC11732987, “Enantioselective OTUD7B fragment discovery through chemoproteomics screening and high-throughput optimisation” (Communications Chemistry, 2025).

Legend:
Experiment in all cases: log2 ratio of Biotin-Ahx-Ub-VS probe labelling (fragment/DMSO); higher = less target engagement (more negative = stronger competition), active = hit call of the paper (q ≤ 0.05, log2 ratio ≤ -1)
Settings in all cases: compound concentration: 200 uM; treatment time: 3 h
[1] = molecular target: USP34 (UniProt Q70CQ2)
Sequence of USP34 (Q70CQ2 whole entry, the tested form may be a part): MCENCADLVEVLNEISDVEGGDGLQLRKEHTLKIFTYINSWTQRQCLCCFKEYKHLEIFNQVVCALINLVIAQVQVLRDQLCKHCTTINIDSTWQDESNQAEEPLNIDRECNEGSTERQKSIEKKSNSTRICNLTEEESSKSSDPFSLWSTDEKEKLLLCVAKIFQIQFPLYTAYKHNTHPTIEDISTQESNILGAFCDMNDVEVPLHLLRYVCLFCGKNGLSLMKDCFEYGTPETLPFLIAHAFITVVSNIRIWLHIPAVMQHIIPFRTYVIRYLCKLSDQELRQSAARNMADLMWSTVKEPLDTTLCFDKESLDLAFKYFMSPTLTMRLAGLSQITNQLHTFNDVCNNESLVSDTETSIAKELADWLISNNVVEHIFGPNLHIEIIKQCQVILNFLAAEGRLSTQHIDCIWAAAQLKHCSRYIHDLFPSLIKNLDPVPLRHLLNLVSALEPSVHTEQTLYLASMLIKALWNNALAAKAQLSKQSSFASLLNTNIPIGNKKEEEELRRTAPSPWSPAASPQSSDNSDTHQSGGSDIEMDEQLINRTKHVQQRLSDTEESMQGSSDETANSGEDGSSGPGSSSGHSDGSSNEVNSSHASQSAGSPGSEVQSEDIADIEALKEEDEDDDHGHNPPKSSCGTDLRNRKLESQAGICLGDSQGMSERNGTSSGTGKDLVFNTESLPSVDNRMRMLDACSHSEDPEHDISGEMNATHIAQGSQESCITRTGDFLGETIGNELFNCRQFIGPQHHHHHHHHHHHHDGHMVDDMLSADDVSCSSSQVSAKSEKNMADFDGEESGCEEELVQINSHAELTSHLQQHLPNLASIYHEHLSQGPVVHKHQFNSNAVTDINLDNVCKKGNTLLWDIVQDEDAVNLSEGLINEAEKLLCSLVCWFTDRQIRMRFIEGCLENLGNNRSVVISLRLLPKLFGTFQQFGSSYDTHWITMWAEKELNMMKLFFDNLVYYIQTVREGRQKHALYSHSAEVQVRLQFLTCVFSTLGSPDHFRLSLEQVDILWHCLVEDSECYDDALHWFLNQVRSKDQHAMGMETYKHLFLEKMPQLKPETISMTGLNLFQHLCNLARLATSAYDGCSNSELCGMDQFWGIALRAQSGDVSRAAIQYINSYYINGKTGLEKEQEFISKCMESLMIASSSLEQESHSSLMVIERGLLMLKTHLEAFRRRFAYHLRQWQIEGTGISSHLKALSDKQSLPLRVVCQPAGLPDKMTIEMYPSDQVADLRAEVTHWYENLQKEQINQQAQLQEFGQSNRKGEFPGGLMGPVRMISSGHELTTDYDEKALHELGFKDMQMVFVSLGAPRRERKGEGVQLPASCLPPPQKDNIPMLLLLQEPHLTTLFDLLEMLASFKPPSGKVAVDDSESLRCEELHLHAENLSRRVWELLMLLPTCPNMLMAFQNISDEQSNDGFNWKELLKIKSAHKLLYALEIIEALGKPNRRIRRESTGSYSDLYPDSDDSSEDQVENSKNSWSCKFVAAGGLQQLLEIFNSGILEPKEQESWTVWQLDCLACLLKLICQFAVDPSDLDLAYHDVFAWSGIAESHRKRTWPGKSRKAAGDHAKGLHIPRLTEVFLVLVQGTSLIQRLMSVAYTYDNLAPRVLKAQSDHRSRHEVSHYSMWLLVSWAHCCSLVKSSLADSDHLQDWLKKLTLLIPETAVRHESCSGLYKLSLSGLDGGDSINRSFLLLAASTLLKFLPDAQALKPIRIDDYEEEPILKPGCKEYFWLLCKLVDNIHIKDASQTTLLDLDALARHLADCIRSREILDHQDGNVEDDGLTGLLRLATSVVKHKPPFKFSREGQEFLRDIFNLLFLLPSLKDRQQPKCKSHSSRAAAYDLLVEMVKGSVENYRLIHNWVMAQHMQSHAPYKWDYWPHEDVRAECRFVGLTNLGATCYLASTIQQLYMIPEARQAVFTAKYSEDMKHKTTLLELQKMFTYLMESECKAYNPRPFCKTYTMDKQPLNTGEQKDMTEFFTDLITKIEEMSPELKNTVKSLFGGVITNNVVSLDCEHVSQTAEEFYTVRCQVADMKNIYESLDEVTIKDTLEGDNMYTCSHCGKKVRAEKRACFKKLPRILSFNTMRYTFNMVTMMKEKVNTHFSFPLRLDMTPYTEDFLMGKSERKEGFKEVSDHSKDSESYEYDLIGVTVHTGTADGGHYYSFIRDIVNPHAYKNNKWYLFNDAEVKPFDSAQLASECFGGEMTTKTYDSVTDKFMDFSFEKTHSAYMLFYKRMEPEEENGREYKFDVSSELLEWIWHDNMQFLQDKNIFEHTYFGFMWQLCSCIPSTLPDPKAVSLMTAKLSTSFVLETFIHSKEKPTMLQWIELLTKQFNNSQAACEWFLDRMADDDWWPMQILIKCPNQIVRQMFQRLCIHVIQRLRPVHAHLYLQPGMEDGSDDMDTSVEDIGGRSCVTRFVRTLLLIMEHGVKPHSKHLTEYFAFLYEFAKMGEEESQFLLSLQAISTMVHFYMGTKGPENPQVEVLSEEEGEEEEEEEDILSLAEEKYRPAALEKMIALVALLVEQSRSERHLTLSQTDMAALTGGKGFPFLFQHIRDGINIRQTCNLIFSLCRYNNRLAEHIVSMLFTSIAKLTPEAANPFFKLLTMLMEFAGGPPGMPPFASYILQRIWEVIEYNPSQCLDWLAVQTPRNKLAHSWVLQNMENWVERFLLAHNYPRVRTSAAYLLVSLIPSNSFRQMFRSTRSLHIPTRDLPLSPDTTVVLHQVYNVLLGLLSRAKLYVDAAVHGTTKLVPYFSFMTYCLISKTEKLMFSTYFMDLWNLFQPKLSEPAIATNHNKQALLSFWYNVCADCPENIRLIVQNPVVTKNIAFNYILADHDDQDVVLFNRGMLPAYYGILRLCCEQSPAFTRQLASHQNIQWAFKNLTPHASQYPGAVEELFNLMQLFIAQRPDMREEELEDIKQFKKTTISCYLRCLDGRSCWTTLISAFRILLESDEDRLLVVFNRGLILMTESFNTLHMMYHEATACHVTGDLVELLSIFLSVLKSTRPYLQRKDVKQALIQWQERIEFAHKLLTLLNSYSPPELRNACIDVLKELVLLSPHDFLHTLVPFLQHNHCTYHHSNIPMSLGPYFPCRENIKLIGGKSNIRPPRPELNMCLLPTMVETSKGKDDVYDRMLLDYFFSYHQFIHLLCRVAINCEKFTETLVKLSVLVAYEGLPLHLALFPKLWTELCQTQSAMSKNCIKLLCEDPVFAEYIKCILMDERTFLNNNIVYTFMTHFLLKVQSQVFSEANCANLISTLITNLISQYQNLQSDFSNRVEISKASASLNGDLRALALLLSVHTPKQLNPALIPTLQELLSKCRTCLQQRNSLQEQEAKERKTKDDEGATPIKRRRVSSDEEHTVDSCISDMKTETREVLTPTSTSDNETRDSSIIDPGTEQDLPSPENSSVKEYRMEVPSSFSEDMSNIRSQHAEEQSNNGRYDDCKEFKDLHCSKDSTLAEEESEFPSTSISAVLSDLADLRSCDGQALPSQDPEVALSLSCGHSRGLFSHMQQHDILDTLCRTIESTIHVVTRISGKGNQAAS
Procedure, shortened: (§1)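 Triplicate samples of HEK293T lysate, 495 µg each, received fragment at 200 µM or vehicle for 3 h, followed by Biotin-Ahx-Ub-VS (0.5 µM final) for 1 h. After NeutrAvidin enrichment of labelled DUBs and LysC/trypsin digestion, peptides were run by diaPASEF LC-MS/MS. The values are average log2 fragment/vehicle ratios from global-median-normalised Spectronaut label-free quantities, tested by unpaired t-test on proteins having ≥2 unique peptides.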

[2] = molecular target: T1, USP36 (UniProt Q9P275)
T1 sequence (whole entry): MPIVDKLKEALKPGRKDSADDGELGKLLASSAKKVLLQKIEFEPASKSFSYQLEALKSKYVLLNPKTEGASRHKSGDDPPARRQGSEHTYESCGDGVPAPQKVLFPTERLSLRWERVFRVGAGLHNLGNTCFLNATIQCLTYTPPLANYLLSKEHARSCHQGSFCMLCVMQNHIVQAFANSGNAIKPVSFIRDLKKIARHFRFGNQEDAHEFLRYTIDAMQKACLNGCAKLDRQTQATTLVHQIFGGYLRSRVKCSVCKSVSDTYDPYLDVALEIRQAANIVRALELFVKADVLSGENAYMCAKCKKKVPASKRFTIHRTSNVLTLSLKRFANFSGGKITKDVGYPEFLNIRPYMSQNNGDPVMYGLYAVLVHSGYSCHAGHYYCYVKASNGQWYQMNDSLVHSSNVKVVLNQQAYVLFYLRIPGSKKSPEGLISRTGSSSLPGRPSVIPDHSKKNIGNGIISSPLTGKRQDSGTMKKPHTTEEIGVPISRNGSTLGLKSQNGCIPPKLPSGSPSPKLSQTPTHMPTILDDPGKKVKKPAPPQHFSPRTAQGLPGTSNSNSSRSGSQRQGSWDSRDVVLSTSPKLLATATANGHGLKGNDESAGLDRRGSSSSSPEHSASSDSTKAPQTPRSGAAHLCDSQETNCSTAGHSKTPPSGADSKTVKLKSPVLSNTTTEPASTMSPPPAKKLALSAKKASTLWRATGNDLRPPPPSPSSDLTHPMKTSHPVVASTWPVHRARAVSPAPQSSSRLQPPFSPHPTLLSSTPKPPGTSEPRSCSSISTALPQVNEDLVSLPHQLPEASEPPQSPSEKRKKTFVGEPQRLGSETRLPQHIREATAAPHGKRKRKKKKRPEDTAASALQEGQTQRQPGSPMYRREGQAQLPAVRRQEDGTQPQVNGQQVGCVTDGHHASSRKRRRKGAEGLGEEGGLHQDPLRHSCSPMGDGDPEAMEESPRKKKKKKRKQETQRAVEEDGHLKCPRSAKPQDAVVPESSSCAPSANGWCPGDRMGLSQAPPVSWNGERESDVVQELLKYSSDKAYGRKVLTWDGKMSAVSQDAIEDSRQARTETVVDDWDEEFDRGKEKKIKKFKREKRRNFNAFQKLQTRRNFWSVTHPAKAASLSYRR
Procedure, shortened: as §1

[3] = molecular target: T2, USP38 (UniProt Q8NB14)
T2 sequence (whole entry): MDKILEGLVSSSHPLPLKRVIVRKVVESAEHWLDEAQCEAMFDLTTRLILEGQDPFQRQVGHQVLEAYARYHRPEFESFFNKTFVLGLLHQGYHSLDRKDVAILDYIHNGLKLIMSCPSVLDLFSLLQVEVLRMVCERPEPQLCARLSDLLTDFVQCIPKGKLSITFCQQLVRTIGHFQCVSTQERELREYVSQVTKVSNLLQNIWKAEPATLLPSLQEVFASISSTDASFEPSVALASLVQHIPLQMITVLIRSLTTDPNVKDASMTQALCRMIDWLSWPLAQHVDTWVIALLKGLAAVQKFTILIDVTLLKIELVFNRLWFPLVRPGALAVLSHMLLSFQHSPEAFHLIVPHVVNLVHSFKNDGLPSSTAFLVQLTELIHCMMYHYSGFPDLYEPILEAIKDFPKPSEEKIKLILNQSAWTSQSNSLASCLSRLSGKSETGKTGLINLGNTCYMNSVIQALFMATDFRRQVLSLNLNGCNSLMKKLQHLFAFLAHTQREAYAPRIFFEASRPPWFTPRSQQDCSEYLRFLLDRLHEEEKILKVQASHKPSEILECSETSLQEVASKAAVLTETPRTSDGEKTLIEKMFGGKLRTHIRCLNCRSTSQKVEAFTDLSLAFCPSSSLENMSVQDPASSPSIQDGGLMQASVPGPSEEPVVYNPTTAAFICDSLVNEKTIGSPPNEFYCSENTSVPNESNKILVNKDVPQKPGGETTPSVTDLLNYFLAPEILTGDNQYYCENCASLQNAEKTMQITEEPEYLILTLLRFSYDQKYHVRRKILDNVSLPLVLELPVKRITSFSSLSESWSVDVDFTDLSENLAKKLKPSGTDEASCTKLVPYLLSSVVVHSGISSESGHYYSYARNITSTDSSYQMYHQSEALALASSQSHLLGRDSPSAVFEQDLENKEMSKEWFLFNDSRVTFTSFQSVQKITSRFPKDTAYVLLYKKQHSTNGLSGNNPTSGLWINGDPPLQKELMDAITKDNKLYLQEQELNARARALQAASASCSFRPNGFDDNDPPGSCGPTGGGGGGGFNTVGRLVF
Procedure, shortened: as §1

[4] = molecular target: T3, USP39 (UniProt Q53GS9)
T3 sequence (whole entry): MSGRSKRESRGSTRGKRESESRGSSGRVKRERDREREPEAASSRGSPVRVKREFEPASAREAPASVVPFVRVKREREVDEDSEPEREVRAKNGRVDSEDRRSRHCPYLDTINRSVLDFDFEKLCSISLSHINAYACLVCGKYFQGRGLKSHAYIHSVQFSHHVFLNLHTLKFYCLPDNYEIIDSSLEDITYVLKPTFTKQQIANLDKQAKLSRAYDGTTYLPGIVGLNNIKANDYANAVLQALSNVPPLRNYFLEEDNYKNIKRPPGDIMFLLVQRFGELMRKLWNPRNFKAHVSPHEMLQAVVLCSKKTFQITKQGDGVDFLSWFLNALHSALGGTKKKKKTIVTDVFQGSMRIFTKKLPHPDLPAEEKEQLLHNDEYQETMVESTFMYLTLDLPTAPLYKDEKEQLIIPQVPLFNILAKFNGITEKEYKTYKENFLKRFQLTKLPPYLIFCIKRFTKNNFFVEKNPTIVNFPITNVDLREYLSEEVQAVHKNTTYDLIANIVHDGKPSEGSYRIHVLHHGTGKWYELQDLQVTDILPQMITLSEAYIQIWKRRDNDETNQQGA
Procedure, shortened: as §1

[5] = molecular target: T4, USP4 (UniProt Q13107)
T4 sequence (whole entry): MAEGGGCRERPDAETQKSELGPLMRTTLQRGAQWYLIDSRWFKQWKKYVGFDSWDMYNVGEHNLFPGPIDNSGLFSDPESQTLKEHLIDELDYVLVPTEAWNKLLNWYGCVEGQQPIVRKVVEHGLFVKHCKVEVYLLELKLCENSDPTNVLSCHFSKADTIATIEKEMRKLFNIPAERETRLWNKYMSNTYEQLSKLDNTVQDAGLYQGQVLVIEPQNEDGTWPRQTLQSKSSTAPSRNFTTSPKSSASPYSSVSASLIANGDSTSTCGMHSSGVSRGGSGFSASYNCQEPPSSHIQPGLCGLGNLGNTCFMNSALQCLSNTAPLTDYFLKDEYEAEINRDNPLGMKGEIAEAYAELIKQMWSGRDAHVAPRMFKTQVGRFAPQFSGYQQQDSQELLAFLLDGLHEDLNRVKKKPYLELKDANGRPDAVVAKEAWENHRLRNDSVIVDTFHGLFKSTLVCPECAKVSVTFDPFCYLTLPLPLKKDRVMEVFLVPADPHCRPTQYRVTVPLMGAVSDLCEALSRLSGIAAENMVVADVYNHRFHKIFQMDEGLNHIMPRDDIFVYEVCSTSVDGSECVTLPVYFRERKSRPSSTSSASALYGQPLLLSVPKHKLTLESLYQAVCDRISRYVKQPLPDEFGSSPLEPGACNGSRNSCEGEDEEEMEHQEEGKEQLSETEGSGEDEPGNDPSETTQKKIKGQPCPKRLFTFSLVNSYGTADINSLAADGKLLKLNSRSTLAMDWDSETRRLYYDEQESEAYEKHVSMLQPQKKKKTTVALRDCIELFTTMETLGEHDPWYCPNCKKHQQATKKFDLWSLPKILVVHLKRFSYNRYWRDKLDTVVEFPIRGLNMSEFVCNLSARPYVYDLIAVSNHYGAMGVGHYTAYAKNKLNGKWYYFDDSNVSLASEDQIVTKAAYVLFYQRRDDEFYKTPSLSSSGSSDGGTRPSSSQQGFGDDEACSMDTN
Procedure, shortened: as §1

Measured: log2 ratio of Biotin-Ahx-Ub-VS probe labelling

Cl.O=C(CCl)N1CCCC(c2ncc[nH]2)C1 (stereo not given)
inactive: [1] 0.00166 | [2] 0.0764 | [3] -0.0133 | [4] 0.00979 | [5] 0.124
